Our source for the Potency values is PubChem BioAssay (Tox21).

Records with an inconclusive call do not appear. Calls of active or inactive are those of the source. Calls follow the shape of the dose curve; as a rule, active = well fitted curve in the direction sought with a large enough effect in the repeat runs; inconclusive = weak or mixed curves; inactive = no such curve, though single readings can be large; an effect the other way counts as inactive or inconclusive.

Experiment [1] can be described thus: A CellTox Green Cytotoxicity Assay to monitor cytotoxicity in HEK293 cells - 32 hour (AID 1224881). Also: nearly all actives have a fitted effect of over 40% in size. Also: potency is read from the fitted curve at half-maximal effect. A digest of the protocol: (§1)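 Tox21 screen in HEK293: membrane-impermeant cyanine dye fluoresces on binding dead-cell DNA; compound pinned 5 h post-seeding, plates held at 37 C, signal read repeatedly through 40 h.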
Experiment [2] can be described thus: A CellTox Green Cytotoxicity Assay to monitor cytotoxicity in HepG2 cells - 0 hour (AID 1224882). Also: nearly all actives have a fitted effect of over 35% in size. A digest of the protocol: (§2)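 Measurements at 0, 8, 16, 24, 32 and 40 h of treatment captured CellTox Green fluorescence in HepG2 cells that had been co-plated with reagent and preincubated 5 h at 37 C/5% CO2.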
The nature of experiment [3]: qHTS RealTime-Glo MT Cell Viability Assay in HepG2 cells - 16 hour (AID 1224885). Also: nearly all actives have a fitted effect of over 50% in size. The procedure, abridged:
(§3)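 Luminescence read-out: viable HepG2 cells reduce a prosubstrate to a NanoLuc substrate, giving a signal proportional to live cell number. Reads taken at 0, 8, 16, 24, 32 and 40 h of compound exposure at 37 C.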

Experiment [4] is described as follows: qHTS RealTime-Glo MT Cell Viability Assay in HEK293 cells - 8 hour (AID 1224887). Also: nearly all actives have a fitted effect of over 50% in size. Also: potency is read from the fitted curve at half-maximal effect. The procedure, abridged: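 HEK293 + NanoLuc + prosubstrate, 600 cells/well; 5 h, 37 C/5% CO2; compound 23 nL in DMSO by pintool; 37 C; luminescence read at 0, 8, 16, 24, 32 and 40 h time points.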
The nature of experiment [5]: A CellTox Green Cytotoxicity Assay to monitor cytotoxicity in HEK293 cells - 16 hour (AID 1224888). Also: nearly all actives have a fitted effect of over 35% in size. Also: potency is read from the fitted curve at half-maximal effect. A digest of the protocol:
as §1

A short description of experiment [6]: qHTS RealTime-Glo MT Cell Viability Assay in HepG2 cells - 0 hour (AID 1224889). Also: nearly all actives have a fitted effect of over 50% in size. A digest of the protocol:
as §3

Experiment [7] can be described thus: A CellTox Green Cytotoxicity Assay to monitor cytotoxicity in HepG2 cells - 8 hour (AID 1224890). Also: nearly all actives have a fitted effect of over 45% in size. A digest of the protocol: as §2
Experiment [8] is described as follows: A CellTox Green Cytotoxicity Assay to monitor cytotoxicity in HEK293 cells - 8 hour (AID 1224884). Also: nearly all actives have a fitted effect of over 35% in size. A digest of the protocol:
as §1

Experiment [9] is described as follows: qHTS RealTime-Glo MT Cell Viability Assay in HEK293 cells - 24 hour (AID 1224886). Also: nearly all actives have a fitted effect of over 50% in size. Also: potency is read from the fitted curve at half-maximal effect. The procedure, abridged: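 Nonlytic real-time viability readout: viable cells convert prosubstrate to NanoLuc substrate, giving luminescence proportional to live cell number. HEK293, 600 cells/well, compound added after 5 h, continuous culture at 37 C.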
The nature of experiment [10]: A CellTox Green Cytotoxicity Assay to monitor cytotoxicity in HepG2 cells - 32 hour (AID 1224883). Also: nearly all actives have a fitted effect of over 50% in size. Also: potency is read from the fitted curve at half-maximal effect. A digest of the protocol: as §2

Turning to `CCCCc1cc2ccccc2c(OCCN(C)C)n1`, the Potency in experiment [1] is 21.3 µM (active). Besides, the Potency entry in experiment [2], in [3], in experiment [4], in experiment [5], in experiment [6] and in experiment [7] was “inactive” in each case.

On to `c1ccc(-c2nc[nH]c2-c2ccccc2)cc1`, for which the Potency result in [1], in experiment [8], in experiment [3], in experiment [9], in [5] and in [6] was “inactive” each time.

With `O=S1(=O)c2cccc3cccc(c23)N1CCCN1CCN(c2ccc(F)cc2)CC1`, the Potency result in experiment [1], in [10], in experiment [8], in experiment [9], in [4] and in experiment [5] was “inactive” throughout. Besides, the Potency result in [6] is “inactive”.

Consider `Cc1cccc(OCCOc2cccc(C)c2)c1`, for which the Potency entry in experiment [1], in [2], in experiment [8], in experiment [3], in experiment [9] and in [5] was “inactive” throughout. Besides, the Potency entry in experiment [6] was “inactive”.

Consider `C=CC(C)(CCC=C(C)C)OC(=O)c1ccccc1` (stereo not given), for which the Potency entry in [2], in [10], in experiment [3], in experiment [9], in [4] and in experiment [6] was “inactive” throughout. Further, the Potency result in [7] was “inactive”.

In the case of `CC1(C)CCC(C)(C)c2cc(NC(=O)c3ccc(C(=O)O)cc3)ccc21`, the Potency result in experiment [1], in experiment [10], in experiment [8], in experiment [3], in experiment [5] and in experiment [6] was “inactive” each time. Also, in [7], the Potency result was “inactive”.

Consider `CN(C)CC/C=C1\c2ccccc2COc2ccccc21`, for which the Potency entry in experiment [1], in [2], in experiment [8], in experiment [3], in experiment [9] and in [4] was “inactive” each time. The Potency result in experiment [5], in [6] and in experiment [7] was “inactive” each time.

`ClC(Cl)(Cl)c1ccc(C(Cl)(Cl)Cl)cc1`: the Potency result in experiment [2], in [10], in [8], in experiment [3], in experiment [9] and in experiment [4] was “inactive” in each case. For the same molecule, the Potency entry in experiment [5], in experiment [6] and in [7] was “inactive” each time.

For `Cc1cccc(Oc2ccccc2)c1`, the Potency result in experiment [1], in [2], in experiment [8], in [5] and in experiment [6] was “inactive” throughout. The Potency in [9] is 47.8 µM (active).

Regarding `O=C1c2cccc(O)c2C(=O)c2c(O)cc(CO)cc21`, the Potency entry in experiment [2], in experiment [10], in experiment [8], in experiment [3], in experiment [5] and in experiment [6] was “inactive” each time. Further, in [7], the Potency entry is “inactive”.

Turning to `CCOC(=O)CC(=O)c1cc(F)c(Cl)nc1Cl`, the Potency entry in experiment [2], in [10], in experiment [8], in [3], in experiment [4] and in [6] was “inactive” throughout. Moreover, the Potency entry in experiment [7] is “inactive”.

In the case of `CCCCOc1ccc(CC(=O)NO)cc1`, the Potency entry in experiment [1], in [2], in experiment [8], in [3], in experiment [5] and in experiment [6] was “inactive” each time. In addition, the Potency entry in [7] is “inactive”. In addition, in experiment [4], the Potency is 2.13 µM (active).

Take `CCCC[C@H]1CN(CC2CCOCC2)C(=O)OC12CCN(C1(C)CCN(C(=O)c3c(C)ncnc3C)CC1)CC2`: the Potency entry in experiment [1], in experiment [2], in [8], in [3], in experiment [9] and in experiment [4] was “inactive” each time. The Potency result in experiment [5] and in experiment [7] was “inactive” each time.

Regarding `CCCCCc1ccc(N)cc1`, the Potency entry in experiment [2], in experiment [8], in experiment [3], in experiment [9], in experiment [5] and in [6] was “inactive” each time. Besides, in experiment [10], the Potency is 49 µM (active).

As for `CCCCCOC(=O)c1ccc(O)cc1`, the values for the Potency in [1], in [9] and in [4] were 49.6 µM (active), 44.2 µM (active) and 44.2 µM (active), respectively. The Potency result in experiment [2], in experiment [8], in experiment [3], in experiment [6] and in experiment [7] was “inactive” in each case.

Turning to `O=C(O)c1cn(C2CC2)c2cc(Cl)c(F)cc2c1=O`, the Potency entry in [2], in [10], in experiment [3] and in experiment [6] was “inactive” in each case.

Take `COCCCCCCCCOCCC[Si](C)(O[Si](C)(C)C)O[Si](C)(C)C`: the Potency entry in experiment [2], in experiment [8], in [5], in experiment [6] and in experiment [7] was “inactive” throughout. Further, the Potency in experiment [10] is 21.9 µM (active); in experiment [9], 2.45 µM (active).

In the case of `NC(N)=N/N=C/c1c(Cl)cccc1Cl`, the Potency result in experiment [1], in experiment [2], in experiment [8], in experiment [3], in [9] and in experiment [4] was “inactive” in each case. For the same molecule, the Potency result in experiment [5] and in [7] was “inactive” each time.

As to `CC(C)CCCC(C)CCO` (stereo not given), the Potency result in experiment [1], in [2], in [8], in experiment [3], in experiment [9] and in experiment [5] was “inactive” throughout. In addition, the Potency result in experiment [6] is “inactive”.

For `CCCCOc1cc(C(=O)OCCN(CC)CC)ccc1N`, the Potency result in experiment [8], in [3], in experiment [9], in [5] and in experiment [6] was “inactive” each time.

With `Oc1ccc(Cc2ccccc2)cc1`, the Potency result in experiment [2], in experiment [8], in [3], in experiment [6] and in [7] was “inactive” throughout. Further, the figures for the Potency in [9] and in experiment [4] were 36 µM (active) and 22.7 µM (active), respectively.

Turning to `CCOC(=O)[C@H](CCc1ccccc1)N[C@H]1CCc2ccccc2N(CC(=O)O)C1=O`, the Potency entry in experiment [2], in experiment [8] and in experiment [5] was “inactive” in each case. Besides, the Potency in [10] is 26.8 µM (active).

For the molecule `Cc1cccc(C(C)(C)C)c1O`, the Potency result in experiment [2], in [8], in [3], in [9], in experiment [4] and in [5] was “inactive” each time. In addition, the Potency result in experiment [6] was “inactive”.

Consider `Cn1sccc1=O`, for which the Potency result in experiment [1], in experiment [2], in experiment [8], in experiment [3], in [9] and in [5] was “inactive” throughout. In addition, the Potency entry in [6] and in [7] was “inactive” throughout.

As to `CCCCCCCC/C=C\CCCCCCCC(N)=O`, the Potency result in experiment [2], in experiment [8], in experiment [3], in [4], in experiment [5] and in experiment [6] was “inactive” throughout. Further, the Potency entry in experiment [7] is “inactive”.

Turning to `COc1cc(C(C)(C)C)c(O)c(C(C)(C)C)c1`, the Potency in experiment [1] was 43.6 µM (active). For the same molecule, the Potency result in experiment [2], in [8], in experiment [3], in [9] and in experiment [6] was “inactive” in each case.

For the molecule `CC(=O)/C(C)=C/C1C(C)=CCCC1(C)C` (stereo not given), the Potency was 17.4 µM (active) in experiment [1] and 15.5 µM (active) in [5]. Moreover, the Potency result in experiment [2], in experiment [8], in experiment [3], in experiment [9], in [4] and in experiment [6] was “inactive” throughout. Besides, in [7], the Potency result is “inactive”.

As for `CCN(CC)CCOc1ccc2c(c1)C(=O)c1cc(OCCN(CC)CC)ccc1-2`, the Potency entry in experiment [2], in experiment [8], in experiment [3], in experiment [4], in experiment [5] and in experiment [6] was “inactive” throughout. In addition, the Potency entry in experiment [7] was “inactive”. Further, the Potency in [9] is 10.7 µM (active).

With `O=[N+]([O-])c1cccc(Cl)c1Cl`, the Potency entry in experiment [2], in experiment [10], in [8], in experiment [3], in experiment [9] and in experiment [4] was “inactive” throughout. Also, the Potency entry in experiment [5], in [6] and in experiment [7] was “inactive” throughout.

`CCCCCC/C=C/C=O`: the Potency result in experiment [1], in experiment [2], in experiment [8], in experiment [3], in experiment [9] and in experiment [4] was “inactive” each time. In addition, the Potency entry in experiment [5], in experiment [6] and in [7] was “inactive” throughout.
